# Tests used:
# Assay in all cases: DAPPL (digital affinity profiling via proximity ligation, sequencing); 10 mM Tris-HCl pH 7.5, 50 mM NaCl, 1 mM DTT, 4% glycerol, room temperature, 30 min; GST-TFs on glutathione beads, 16-mer random dsDNA library, 0.1% formaldehyde crosslink after washing; high values mean tight binding
# FLI1 = biological target: T1, FLI1 (Homo sapiens, UniProt Q01543 1-452); conditions: protein: recombinant; tags: N-terminal GST; dsDNA, one strand shown
# T1 sequence: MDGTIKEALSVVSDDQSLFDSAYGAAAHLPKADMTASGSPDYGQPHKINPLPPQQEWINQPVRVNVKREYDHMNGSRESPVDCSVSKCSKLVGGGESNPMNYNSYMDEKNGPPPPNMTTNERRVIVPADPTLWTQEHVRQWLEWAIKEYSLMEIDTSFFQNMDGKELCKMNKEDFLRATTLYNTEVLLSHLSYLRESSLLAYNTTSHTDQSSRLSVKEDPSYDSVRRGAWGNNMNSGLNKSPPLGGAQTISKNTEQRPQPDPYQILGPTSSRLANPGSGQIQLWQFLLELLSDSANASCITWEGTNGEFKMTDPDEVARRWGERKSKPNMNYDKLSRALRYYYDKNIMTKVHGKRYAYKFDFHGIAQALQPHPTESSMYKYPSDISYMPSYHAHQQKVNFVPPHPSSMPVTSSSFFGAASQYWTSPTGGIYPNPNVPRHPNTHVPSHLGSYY
# Method in brief: (§1)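 Pools of DNA-barcoded human transcription factors, expressed in yeast as GST fusions on glutathione beads and combined with a tag-only sample, were incubated with 200 nmole of a 16-mer random double-stranded DNA library. Incubation took 30 min at room temperature in Tris/NaCl/DTT/glycerol buffer and was followed by washing, 0.1% formaldehyde crosslinking, proximity ligation (BsaI/T4 ligase, 1 h, 37 °C), PCR amplification and sequencing on an Illumina NextSeq500. Binding signal is the ratio of a hexamer's read frequency for a factor to its frequency for the tag-only sample.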
# ELK1 = biological target: T2, ELK1 (Homo sapiens, UniProt P19419 1-428); conditions: protein: recombinant; tags: N-terminal GST; dsDNA, one strand shown
# T2 sequence: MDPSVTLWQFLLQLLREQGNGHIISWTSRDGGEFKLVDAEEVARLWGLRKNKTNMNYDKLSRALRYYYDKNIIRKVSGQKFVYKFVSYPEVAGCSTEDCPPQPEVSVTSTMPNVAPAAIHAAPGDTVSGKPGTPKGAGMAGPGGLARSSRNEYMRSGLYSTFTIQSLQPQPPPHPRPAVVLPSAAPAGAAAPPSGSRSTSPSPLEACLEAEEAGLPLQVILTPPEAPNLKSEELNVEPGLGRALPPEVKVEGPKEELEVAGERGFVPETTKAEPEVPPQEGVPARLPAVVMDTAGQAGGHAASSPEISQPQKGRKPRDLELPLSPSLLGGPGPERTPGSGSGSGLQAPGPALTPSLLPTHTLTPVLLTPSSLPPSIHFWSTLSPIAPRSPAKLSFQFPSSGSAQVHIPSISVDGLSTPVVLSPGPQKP
# Method in brief: as §1
# GABPA = biological target: T3, GABPA (Homo sapiens, UniProt Q06546 1-454); conditions: protein: recombinant; tags: N-terminal GST; dsDNA, one strand shown
# T3 sequence: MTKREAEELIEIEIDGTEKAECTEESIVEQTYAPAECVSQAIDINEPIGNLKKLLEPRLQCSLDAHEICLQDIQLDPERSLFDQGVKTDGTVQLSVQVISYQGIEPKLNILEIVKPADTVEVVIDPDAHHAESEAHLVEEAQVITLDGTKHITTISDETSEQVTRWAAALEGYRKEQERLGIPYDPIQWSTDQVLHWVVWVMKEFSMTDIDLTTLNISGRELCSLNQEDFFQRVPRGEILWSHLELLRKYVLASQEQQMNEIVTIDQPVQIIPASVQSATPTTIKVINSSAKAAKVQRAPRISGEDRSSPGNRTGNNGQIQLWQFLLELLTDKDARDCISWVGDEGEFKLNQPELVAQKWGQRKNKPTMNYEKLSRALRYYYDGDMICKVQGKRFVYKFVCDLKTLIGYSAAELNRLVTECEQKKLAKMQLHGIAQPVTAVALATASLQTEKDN
# Method in brief: as §1
# ERG = biological target: T4, ERG (Homo sapiens, UniProt P11308 1-479); conditions: protein: recombinant; tags: N-terminal GST; dsDNA, one strand shown
# T4 sequence: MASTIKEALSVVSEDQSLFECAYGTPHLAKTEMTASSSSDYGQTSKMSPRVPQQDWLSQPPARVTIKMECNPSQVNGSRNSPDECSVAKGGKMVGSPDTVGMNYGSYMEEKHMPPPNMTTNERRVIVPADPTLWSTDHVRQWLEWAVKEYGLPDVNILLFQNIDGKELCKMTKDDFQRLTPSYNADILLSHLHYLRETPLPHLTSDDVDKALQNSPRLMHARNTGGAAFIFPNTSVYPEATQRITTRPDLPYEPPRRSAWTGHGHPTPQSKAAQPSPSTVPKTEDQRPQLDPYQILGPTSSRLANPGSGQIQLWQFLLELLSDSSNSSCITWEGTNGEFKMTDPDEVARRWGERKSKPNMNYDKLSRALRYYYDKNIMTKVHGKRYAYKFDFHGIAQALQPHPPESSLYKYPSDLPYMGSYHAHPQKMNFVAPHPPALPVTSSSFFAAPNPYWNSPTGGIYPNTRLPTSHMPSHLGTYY
# Method in brief: as §1
# ELF1 = ELF1 (Homo sapiens, UniProt P32519 1-619); conditions: protein: recombinant; tags: N-terminal GST; dsDNA, one strand shown
# Method in brief: as §1
# EHF = biological target: T5, EHF (Homo sapiens, UniProt Q9NZC4 1-300); conditions: protein: recombinant; tags: N-terminal GST; dsDNA, one strand shown
# T5 sequence: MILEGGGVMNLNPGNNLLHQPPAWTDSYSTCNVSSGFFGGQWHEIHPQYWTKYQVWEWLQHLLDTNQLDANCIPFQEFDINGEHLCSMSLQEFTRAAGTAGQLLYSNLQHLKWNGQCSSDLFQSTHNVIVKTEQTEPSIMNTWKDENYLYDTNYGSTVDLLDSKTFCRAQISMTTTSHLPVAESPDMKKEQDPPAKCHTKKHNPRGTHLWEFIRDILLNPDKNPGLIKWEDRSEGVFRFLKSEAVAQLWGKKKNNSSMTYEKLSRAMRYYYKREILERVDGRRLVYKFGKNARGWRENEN
# Method in brief: as §1
# SPI1 = SPI1 (Homo sapiens, UniProt P17947 1-270); conditions: protein: recombinant; tags: N-terminal GST; dsDNA, one strand shown
# Method in brief: as §1
# SPIB = SPIB (Homo sapiens, UniProt Q01892 1-262); conditions: protein: recombinant; tags: N-terminal GST; dsDNA, one strand shown
# Method in brief: as §1
# ELK3 = biological target: T6, ELK3 (Homo sapiens, UniProt P41970 1-407); conditions: protein: recombinant; tags: N-terminal GST; dsDNA, one strand shown
# T6 sequence: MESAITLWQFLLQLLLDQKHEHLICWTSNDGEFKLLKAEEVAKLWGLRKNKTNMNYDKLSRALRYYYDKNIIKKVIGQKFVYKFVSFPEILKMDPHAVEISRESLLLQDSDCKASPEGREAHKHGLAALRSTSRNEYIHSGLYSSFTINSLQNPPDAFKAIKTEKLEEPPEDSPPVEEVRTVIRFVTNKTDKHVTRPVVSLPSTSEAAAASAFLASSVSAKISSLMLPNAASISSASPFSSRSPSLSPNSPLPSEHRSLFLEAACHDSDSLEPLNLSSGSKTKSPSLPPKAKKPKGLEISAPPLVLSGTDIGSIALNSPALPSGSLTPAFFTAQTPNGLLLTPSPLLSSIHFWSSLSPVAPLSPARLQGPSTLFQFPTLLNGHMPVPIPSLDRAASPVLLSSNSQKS
# Method in brief: as §1
# FEV = biological target: T7, FEV (Homo sapiens, UniProt Q99581 1-238); conditions: protein: recombinant; tags: N-terminal GST; dsDNA, one strand shown
# T7 sequence: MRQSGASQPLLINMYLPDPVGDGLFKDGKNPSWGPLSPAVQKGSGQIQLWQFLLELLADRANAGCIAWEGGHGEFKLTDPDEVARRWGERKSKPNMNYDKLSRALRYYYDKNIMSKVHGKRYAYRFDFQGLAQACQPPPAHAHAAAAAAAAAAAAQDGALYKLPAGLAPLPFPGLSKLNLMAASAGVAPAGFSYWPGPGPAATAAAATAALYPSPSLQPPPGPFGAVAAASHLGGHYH
# Method in brief: as §1
# ETV5 = ETV5 (Homo sapiens, UniProt P41161 1-510); conditions: protein: recombinant; tags: N-terminal GST; dsDNA, one strand shown
# Method in brief: as §1
# HSF1 = HSF1 (Homo sapiens, UniProt Q00613 1-529); conditions: protein: recombinant; tags: N-terminal GST; chain copies: 3; dsDNA, one strand shown
# Method in brief: as §1
# SPIC = biological target: T8, SPIC (Homo sapiens, UniProt Q8N5J4 1-248); conditions: protein: recombinant; tags: N-terminal GST; dsDNA, one strand shown
# T8 sequence: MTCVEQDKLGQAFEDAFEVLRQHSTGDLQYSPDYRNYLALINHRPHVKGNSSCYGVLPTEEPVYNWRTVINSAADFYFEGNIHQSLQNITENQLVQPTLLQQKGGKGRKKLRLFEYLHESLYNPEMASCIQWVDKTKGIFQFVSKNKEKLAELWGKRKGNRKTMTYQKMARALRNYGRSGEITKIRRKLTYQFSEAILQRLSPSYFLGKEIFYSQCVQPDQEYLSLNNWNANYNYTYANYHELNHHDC
# Method in brief: as §1
# ELF4 = ELF4 (Homo sapiens, UniProt Q99607 1-663); conditions: protein: recombinant; tags: N-terminal GST; dsDNA, one strand shown
# Method in brief: as §1
# ELK4 = biological target: T9, ELK4 (Homo sapiens, UniProt P28324-2 1-405); conditions: protein: recombinant; tags: N-terminal GST; dsDNA, one strand shown
# T9 sequence: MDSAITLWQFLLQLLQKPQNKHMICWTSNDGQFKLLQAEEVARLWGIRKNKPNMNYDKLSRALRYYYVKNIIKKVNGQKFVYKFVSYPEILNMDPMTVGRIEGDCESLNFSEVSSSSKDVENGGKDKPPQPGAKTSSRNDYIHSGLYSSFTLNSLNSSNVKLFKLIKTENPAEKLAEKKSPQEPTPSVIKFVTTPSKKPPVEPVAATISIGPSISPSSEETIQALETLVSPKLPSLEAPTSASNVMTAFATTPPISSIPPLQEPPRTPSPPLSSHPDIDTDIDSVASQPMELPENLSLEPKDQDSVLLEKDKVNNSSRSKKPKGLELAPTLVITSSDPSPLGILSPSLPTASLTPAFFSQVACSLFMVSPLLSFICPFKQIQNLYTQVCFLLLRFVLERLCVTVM
# Method in brief: as §1
# ETV2 = biological target: T10, ETV2 (Homo sapiens, UniProt O00321 1-342); conditions: protein: recombinant; tags: N-terminal GST; dsDNA, one strand shown
# T10 sequence: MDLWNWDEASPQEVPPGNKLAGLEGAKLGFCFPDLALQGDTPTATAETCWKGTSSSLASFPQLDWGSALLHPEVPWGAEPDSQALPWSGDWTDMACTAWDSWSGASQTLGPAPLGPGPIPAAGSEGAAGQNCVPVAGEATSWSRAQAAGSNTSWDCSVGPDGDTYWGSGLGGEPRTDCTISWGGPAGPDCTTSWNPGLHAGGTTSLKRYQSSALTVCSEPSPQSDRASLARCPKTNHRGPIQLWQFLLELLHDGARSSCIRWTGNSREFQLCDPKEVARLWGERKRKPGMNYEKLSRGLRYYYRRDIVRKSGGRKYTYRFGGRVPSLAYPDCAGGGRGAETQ
# Method in brief: as §1
# ELF3 = biological target: T11, ELF3 (Homo sapiens, UniProt P78545 1-371); conditions: protein: recombinant; tags: N-terminal GST; dsDNA, one strand shown
# T11 sequence: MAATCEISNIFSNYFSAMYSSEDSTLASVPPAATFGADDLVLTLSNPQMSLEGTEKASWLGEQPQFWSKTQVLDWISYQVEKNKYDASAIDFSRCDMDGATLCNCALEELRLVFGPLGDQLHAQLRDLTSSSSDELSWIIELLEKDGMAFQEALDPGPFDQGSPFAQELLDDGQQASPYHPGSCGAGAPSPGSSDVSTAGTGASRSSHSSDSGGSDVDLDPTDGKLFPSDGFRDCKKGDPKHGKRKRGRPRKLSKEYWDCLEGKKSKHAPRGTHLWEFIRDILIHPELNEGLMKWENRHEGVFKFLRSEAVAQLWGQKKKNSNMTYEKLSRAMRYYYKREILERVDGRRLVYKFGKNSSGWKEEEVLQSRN
# Method in brief: as §1
# CRX = CRX (Homo sapiens, UniProt O43186 1-299); conditions: protein: recombinant; tags: N-terminal GST; dsDNA, one strand shown
# Method in brief: as §1
# ETV1 = ETV1 (Homo sapiens, UniProt P50549 1-477); conditions: protein: recombinant; tags: N-terminal GST; dsDNA, one strand shown
# Method in brief: as §1
# Chain of HSF1 (Q00613 whole entry): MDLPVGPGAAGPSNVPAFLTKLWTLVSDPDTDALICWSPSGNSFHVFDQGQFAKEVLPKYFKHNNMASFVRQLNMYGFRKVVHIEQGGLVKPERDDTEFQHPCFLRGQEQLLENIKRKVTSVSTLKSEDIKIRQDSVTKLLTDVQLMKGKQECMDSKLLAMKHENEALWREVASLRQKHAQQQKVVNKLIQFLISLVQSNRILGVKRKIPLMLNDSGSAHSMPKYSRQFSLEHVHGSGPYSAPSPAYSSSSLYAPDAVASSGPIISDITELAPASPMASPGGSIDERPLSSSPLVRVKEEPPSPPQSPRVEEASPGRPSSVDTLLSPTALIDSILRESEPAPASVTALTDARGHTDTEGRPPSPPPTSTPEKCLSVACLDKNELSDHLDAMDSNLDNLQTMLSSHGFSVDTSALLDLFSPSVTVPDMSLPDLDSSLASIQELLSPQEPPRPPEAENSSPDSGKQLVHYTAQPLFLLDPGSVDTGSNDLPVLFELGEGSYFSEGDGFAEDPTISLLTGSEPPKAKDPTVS
# Chain of ETV5 (P41161 whole entry): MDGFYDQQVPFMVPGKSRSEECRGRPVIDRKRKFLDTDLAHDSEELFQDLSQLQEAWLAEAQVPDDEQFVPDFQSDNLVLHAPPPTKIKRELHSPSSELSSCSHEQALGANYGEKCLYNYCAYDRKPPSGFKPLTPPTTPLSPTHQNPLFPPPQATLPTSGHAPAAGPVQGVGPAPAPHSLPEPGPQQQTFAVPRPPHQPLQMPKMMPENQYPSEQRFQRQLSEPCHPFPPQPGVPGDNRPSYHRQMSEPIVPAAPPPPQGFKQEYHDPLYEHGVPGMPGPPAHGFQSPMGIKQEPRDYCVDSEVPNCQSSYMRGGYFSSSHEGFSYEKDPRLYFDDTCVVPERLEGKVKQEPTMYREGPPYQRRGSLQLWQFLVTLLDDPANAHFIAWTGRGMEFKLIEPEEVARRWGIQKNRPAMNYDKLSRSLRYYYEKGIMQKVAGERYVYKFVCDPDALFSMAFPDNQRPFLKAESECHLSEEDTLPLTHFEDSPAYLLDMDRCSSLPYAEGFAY
# Chain of CRX (O43186 whole entry): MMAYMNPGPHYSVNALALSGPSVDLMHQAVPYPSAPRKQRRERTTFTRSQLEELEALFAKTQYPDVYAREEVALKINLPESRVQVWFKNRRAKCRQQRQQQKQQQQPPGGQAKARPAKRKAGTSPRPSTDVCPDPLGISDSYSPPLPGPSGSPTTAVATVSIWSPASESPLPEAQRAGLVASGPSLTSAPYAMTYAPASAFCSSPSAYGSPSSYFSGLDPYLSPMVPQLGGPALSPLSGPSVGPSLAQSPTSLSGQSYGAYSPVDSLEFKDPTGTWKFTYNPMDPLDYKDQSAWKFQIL
# Chain of ETV1 (P50549 whole entry): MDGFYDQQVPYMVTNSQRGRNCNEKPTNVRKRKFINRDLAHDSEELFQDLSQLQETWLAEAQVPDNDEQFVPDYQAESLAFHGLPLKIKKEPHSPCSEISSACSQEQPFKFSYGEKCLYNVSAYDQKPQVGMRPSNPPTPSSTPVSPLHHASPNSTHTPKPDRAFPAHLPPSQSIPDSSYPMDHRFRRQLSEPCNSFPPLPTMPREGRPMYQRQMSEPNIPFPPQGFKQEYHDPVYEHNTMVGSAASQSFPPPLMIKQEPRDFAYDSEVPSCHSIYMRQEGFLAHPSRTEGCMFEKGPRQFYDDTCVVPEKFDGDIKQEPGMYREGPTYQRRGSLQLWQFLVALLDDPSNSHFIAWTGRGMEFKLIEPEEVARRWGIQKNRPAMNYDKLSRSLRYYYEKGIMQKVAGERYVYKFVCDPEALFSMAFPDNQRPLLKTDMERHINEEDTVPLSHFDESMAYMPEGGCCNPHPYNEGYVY
# Chain of SPIB (Q01892 whole entry): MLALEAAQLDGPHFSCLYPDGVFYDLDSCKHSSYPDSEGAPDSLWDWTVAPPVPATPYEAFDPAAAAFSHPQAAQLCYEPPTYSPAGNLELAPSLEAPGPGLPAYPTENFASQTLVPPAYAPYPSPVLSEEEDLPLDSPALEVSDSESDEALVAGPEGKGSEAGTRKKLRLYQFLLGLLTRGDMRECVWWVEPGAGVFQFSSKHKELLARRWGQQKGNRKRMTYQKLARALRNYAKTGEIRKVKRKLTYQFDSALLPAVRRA
# Chain of ELF4 (Q99607 whole entry): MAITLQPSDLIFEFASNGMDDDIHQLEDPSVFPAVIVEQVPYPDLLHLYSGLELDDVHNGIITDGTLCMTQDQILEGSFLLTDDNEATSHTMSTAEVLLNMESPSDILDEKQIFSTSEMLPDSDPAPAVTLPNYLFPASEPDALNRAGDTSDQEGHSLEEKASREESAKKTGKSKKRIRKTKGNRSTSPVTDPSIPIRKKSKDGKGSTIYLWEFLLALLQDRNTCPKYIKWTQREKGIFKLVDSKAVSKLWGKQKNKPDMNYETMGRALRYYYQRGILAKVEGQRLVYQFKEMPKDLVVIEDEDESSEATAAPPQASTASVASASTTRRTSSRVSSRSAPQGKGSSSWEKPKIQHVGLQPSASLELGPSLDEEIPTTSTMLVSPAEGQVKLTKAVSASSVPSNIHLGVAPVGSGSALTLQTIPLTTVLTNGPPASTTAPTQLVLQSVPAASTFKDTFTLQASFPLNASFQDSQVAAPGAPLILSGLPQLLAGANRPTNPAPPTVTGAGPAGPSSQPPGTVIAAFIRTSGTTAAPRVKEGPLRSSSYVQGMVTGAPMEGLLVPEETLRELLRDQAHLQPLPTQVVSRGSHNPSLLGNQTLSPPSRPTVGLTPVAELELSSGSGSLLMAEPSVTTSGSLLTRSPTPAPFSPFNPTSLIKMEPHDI
# Chain of ELF1 (P32519 whole entry): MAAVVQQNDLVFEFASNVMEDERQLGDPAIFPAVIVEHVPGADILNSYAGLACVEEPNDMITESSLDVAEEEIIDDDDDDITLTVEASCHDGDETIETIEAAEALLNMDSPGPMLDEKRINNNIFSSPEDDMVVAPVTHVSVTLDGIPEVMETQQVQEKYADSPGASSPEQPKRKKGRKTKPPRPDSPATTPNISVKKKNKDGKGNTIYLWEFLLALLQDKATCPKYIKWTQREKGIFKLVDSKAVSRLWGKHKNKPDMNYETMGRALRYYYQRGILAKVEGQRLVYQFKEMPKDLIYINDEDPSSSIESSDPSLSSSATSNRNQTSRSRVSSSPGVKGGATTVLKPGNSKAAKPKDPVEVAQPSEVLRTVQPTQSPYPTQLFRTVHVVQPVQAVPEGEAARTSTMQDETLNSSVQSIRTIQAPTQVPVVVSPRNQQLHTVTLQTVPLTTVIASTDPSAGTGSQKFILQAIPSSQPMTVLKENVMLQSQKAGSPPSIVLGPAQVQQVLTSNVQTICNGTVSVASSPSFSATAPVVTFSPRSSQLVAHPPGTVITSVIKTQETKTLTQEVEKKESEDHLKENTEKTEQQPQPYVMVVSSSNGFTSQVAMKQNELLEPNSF
sequence,measurement,setting,value
AATGCT,binding signal,FLI1,"1.16 fold enrichment (6-mer frequency, TF over GST control)"
same,binding signal,ELK1,"1.17 fold enrichment (6-mer frequency, TF over GST control)"
same,binding signal,GABPA,"1.14 fold enrichment (6-mer frequency, TF over GST control)"
same,binding signal,ERG,"1.16 fold enrichment (6-mer frequency, TF over GST control)"
same,binding signal,ELF1,"1.16 fold enrichment (6-mer frequency, TF over GST control)"
same,binding signal,EHF,"1.14 fold enrichment (6-mer frequency, TF over GST control)"
same,binding signal,SPI1,"1.12 fold enrichment (6-mer frequency, TF over GST control)"
same,binding signal,SPIB,"1.16 fold enrichment (6-mer frequency, TF over GST control)"
same,binding signal,ELK3,"1.12 fold enrichment (6-mer frequency, TF over GST control)"
same,binding signal,FEV,"1.2 fold enrichment (6-mer frequency, TF over GST control)"
same,binding signal,ETV5,"1.27 fold enrichment (6-mer frequency, TF over GST control)"
same,binding signal,HSF1,"1.29 fold enrichment (6-mer frequency, TF over GST control)"
same,binding signal,SPIC,"1.24 fold enrichment (6-mer frequency, TF over GST control)"
same,binding signal,ELF4,"1.25 fold enrichment (6-mer frequency, TF over GST control)"
same,binding signal,ELK4,"1.3 fold enrichment (6-mer frequency, TF over GST control)"
same,binding signal,ETV2,"1.3 fold enrichment (6-mer frequency, TF over GST control)"
same,binding signal,ELF3,"1.21 fold enrichment (6-mer frequency, TF over GST control)"
same,binding signal,CRX,"1.26 fold enrichment (6-mer frequency, TF over GST control)"
same,binding signal,ETV1,"1.24 fold enrichment (6-mer frequency, TF over GST control)"
